Compound activity as filed in PubChem.
A selection: hits, their analogues and other compounds. The true share with any hit is near 21%.
ELG1 repair inh: blocks ELG1-dependent DNA repair in HEK293T cells. AID 504467. HEK293T ELG1-luciferase reporter, luminescence, 16 h; DNA damage induced by 5-fluorouridine. 2.3% of 330,000 active. Potency, µM (series often up to 46.1 µM), without a hit: at the top dose activity change, negative = inhibition, actives largely listed as inhibitors; further: potency means the concentration at half of the fitted maximal effect; nearly all actives have a fitted effect of over 55% in size
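Cells (2,000 per well) received 5-fluorouridine plus test compound or DMSO and were incubated 16 hr at 37 °C, 5% CO2. Luciferase activity was read by luminescence 30 min after ONE-Glo addition; signal suppression marked inhibition of damage-induced ELG1 function.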
Gal4-VP16 FLuc: counter-screen for ROR gamma inhibitors: Gal4-VP16 reporter; 3.5% of 310,000 active; Potency, µM (titrated, usually from 53.6 µM), for the others: at the highest dose activity, negative = inhibition, hits mostly inhibitors; Drosophila S2 Gal4-VP16 UAS-luciferase, luminescence, 20 h;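 further: Gal4-VP16 expression switched on by copper sulfate through the metallothionein promoter; potency means the concentration at half of the fitted maximal effect; nearly all actives have a fitted effect of over 50% in size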
DT40 TDP1 no CPT: qHTS for Inhibitors of human tyrosyl-DNA phosphodiesterase 1 (TDP1): qHTS in cells in absence of CPT | 15% of 420,000 active | DT40 Tdp1-/- hTDP1 cells, no CPT, ATP luminescence, 48 h | AID 686978, 2013 | Potency, µM (titrated, usually from 46.2 µM), for the others: at the highest dose activity change, negative = growth inhibition, most hits filed as inhibitors; further: potency means the concentration at half of the fitted maximal effect; nearly all actives have a fitted effect of over 55% in size
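Chicken DT40 Tdp1-/- cells stably complemented with human TDP1 were seeded at 400 cells/well with DMSO in place of 20 nM camptothecin. After compound pinning, cells grew at least 48 hr at 37 °C; viability read by CellTiter-Glo luminescence.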
DT40 TDP1 CPT: DT40-hTDP1 cell growth loss with CPT; 12% of 420,000 active; AID 686979; Potency, µM (highest dose often 46.2 µM), inactives show at the highest dose activity change, negative = growth inhibition, most hits filed as inhibitors; chicken DT40 Tdp1-/-;hTDP1 cells + 20 nM CPT, ATP luminescence, 48 h; further: potency means the concentration at half of the fitted maximal effect; nearly all actives have a fitted effect of over 55% in size
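Chicken DT40 Tdp1-/- cells complemented with human TDP1, 400 cells/well, exposed to compounds plus 20 nM camptothecin for at least 48 h at 37 C; viability read as ATP content by CellTiter-Glo luminescence.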
IL-1B inflam inh: blocks inflammasome-driven IL-1 beta release; THP-1 LPS/ATP IL-1B secretion, AlphaLISA, 16 h; hits give low values; activity change, % at 57.5 µM; 4.7% of 360,000 active; AID 743279; in the data active means activity change below about -50%; inconclusive means mostly about -30% to -49%
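THP-1 cells pretreated 1 hr with compounds (up to 57.5 uM final), then stimulated with LPS (250 ng/mL final) plus ATP (1.25 mM final); secreted IL-1B measured by AlphaLISA after 16 hr, decreased signal indicating inhibition.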
RORg inh: blocks mouse ROR gamma transcriptional activity | P51450 | Drosophila S2 Gal4-RORgamma UAS-luciferase reporter, 20 h | Potency, µM (top dose mostly 53.6 µM), for inactives: at the top dose activity change, negative = inhibition, usual class: inhibitors | 5.4% of 310,000 active; further: potency means the concentration at half of the fitted maximal effect; nearly all actives have a fitted effect of over 60% in size
Target sequence (P51450 whole entry, looked up, the tested form may be a part): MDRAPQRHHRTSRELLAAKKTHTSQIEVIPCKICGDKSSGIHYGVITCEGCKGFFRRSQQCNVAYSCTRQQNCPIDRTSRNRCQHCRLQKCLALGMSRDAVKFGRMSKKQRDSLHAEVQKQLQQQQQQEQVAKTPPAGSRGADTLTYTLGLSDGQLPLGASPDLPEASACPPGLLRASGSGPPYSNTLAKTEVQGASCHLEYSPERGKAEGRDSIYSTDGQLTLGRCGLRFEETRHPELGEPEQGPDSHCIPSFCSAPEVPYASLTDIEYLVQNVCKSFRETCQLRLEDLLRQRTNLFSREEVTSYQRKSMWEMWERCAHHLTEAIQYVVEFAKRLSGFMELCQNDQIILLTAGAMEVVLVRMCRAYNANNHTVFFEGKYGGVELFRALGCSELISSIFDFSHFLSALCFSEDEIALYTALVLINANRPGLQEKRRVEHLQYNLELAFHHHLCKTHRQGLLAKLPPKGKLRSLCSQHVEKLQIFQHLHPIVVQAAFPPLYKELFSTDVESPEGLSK
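ROR gamma transcriptional activity was tracked as Gal4-UAS luciferase output in stably transfected Drosophila Schneider cells, with compound added 1 hr before 700 uM copper sulfate induction and a 20 hr ambient-temperature incubation.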
The depositor's hits bear a star; ? = inconclusive; . = no result shown; [ ] = dose if it differs, or a comment. Unless noted, the call rests on the fitted dose curve; in most records, active means well fitted curve in the direction sought with a large enough effect; inconclusive means small, poorly fitted or top-dose-only effect, or another doubt; inactive means no such curve, though single readings can be large; an effect the other way counts as inactive or inconclusive. On the % scale 0 is the no-effect control and ±100 the full control effect.

SMILES | ELG1 repair inh | Gal4-VP16 FLuc | DT40 TDP1 no CPT | DT40 TDP1 CPT | IL-1B inflam inh | RORg inh
CCCCn1c(-c2nonc2NC(=O)c2ccccc2Cl)nc2ccccc21 | . | . | 23µM* | 10µM* | 19 | .
CN(C)C(=O)Cl | . | 26% | . | . | . | -16%
NC(=O)C1CCN(C(=O)CCn2c(=O)oc3ccccc32)CC1 | ? | . | -3% | -3% | 14 | .
COc1ccc(C(=O)N/N=C/C23CC[C@@H](O)CC2(O)CC[C@@H]2[C@@H]3CCC3(C)C(C4=CC(=O)OC4)CCC23O)cc1 (stereo partly specified) | ? | 4% | -1% | -3% | -71* | 2%
COC(=O)C1=C(c2ccc(OC(F)(F)F)cc2)C[C@@H]2CC[C@H]1N2C(=O)NCc1cccc2ccccc12 | ? | . | ? | ? | -71* | .
Oc1ccc2c3c1O[C@H]1[C@@H](O)C=C[C@H]4[C@H](C2)NCC[C@@]341 | . | . | 14% | 5% | . | .
OC[P+](CO)(CO)CO | . | 1% | . | . | . | -11%
CCCN(CCC)C1CCc2ccc(O)cc2C1 (stereo unspecified) | 16% | . | 17% | 4% | 10 | .
COc1ccc(-n2c(/C=C/c3ccc4c(c3)OCO4)nc3ccccc3c2=O)cc1 | 23µM* | ? | 15µM* | 26µM* | -8 | 16%
O=C1c2ccccc2C2(c3ccc(Cl)cc3)NCCN12 (stereo unspecified) | 0% | 0% | -16% | 4% | -53* | 7%
C[C@H](NC(C)(C)C)C(=O)c1cccc(Cl)c1 | . | 10%[17 µM] | . | . | . | -6%[16.9 µM]
O=C(CC1CCCCC1)c1c(O)c2ccccc2oc1=O | ? | ? | ? | 18µM* | 16 | -13%
Cc1nc2ccc(Cl)cn2c1P(=S)(N1CCOCC1)N1CCOCC1 | 1% | -8% | ? | 15µM* | 27 | 0%
C[C@H](CCC(=O)O)[C@H]1CC[C@H]2[C@H]3C(CC[C@]12C)[C@@]1(C)CC[C@@H](O)C[C@H]1C[C@H]3O (stereo partly specified) | . | -7% | -4% | -8% | . | -1%
CC(C)C[C@H](NC(=O)[C@H](Cc1ccccc1)NC(=O)CNC(=O)[C@H](CO)NC(=O)[C@@H](N)Cc1ccc(O)cc1)C(=O)N[C@H](C(=O)O)[C@H](C)O | . | . | 2%[4.12 µM] | -2%[4.12 µM] | . | .
C[C@@H]1CN([C@H](C)CO)C(=O)CCCn2nncc2CO[C@H]1CN(C)C(=O)Oc1ccc2ccccc2c1 | . | . | -12% | -1% | -5 | .
COc1ccc(-[n+]2c(-c3ccccc3)cc(-c3ccccc3)cc2-c2ccccc2)cc1 | ? | . | 0.26µM* | 0.41µM* | -76* | .
Clc1cccc(CNCCc2ccc3c(c2)OCO3)c1 | 1% | 8% | ? | ? | -81* | -6%
O=C1NC(=O)C(=Cc2ccc(Oc3ccc([N+](=O)[O-])cc3)cc2)C(=O)N1 | -8% | 13%[10 µM] | ? | ? | 7 | 16%
O=c1c2ccccc2nc(-c2ccoc2)n1-c1ccccc1 | -2% | -12% | -26% | -26% | -5 | 8%
CC(=O)c1ccc(OCC(=O)N2CCCC(N(C)Cc3ccccc3)C2)cc1 (stereo unspecified) | 0% | 0% | -6% | 0% | 6 | 4%
CN(C)c1ccc(C(O)P(=O)(OC2CCCCC2)OC2CCCCC2)cc1 (stereo unspecified) | ? | 4% | -30% | ? | -11 | ?
COc1ccc(-c2nn(-c3ccccc3)cc2C(=O)N2c3ccc(C)cc3C3CN(C)CCC32)cc1 (stereo unspecified) | ? | -7% | 26µM* | ? | ? | ?
CC1CC(=O)O1 (stereo unspecified) | . | -4% | . | . | . | -6%
[O-][Br+2]([O-])O | . | -13% | . | . | . | -4%
Cc1ccc2c(c1)cc(C(=O)Nc1ccccc1C)n2C | . | . | 1.2µM* | ? | . | .
O=C1NC(=O)C(=Cc2ccccc2OCCOc2ccc([N+](=O)[O-])cc2)C(=O)N1 | 14% | -8% | ? | ? | ? | 28%
COCCN(C(=O)CCl)c1c(C)cccc1C | . | 11% | . | . | . | 10%
CCN(CC)C(=O)c1ccc(NC(=O)c2ccc3c(c2)NC(=O)CS3)cc1 | -17% | . | -1% | -5% | -4 | .
